Bioassay records (PubChem)
CHX counter: counter-screen for Shiga toxin inhibitors: cycloheximide protein synthesis inhibition; max response, %; 12% of 300,000 active; cell reporter, cycloheximide protein synthesis inhibition counterscreen; in the data active means max response mostly above about 13%, no sharp cut-off; inactive means mostly below about 14%; further: read at 38.3 µM for the half of the compounds with a filed dose
Tb PYK inh: T. brucei pyruvate kinase inhibition | Q57TT1 | TbPYK enzyme, Kinase-Glo Plus ATP luminescence, 45 min | Potency, µM (titrated, usually from 76.8 µM), usual class: inhibitors | 0.12% of 410,000 active | AID 624173; further: nearly all actives have a fitted effect of over 50% in size
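Readout: single end-point luminescence (Kinase-Glo Plus, 10 min). Reaction conditions were TbPYK/substrate plus 130 uM ADP, 45 min at RT, pH 7.2 TEA buffer. No-enzyme wells served as controls, and data were normalized before concentration-response fitting.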
LmPK inh: inhibitors of Leishmania mexicana pyruvate kinase; AID 1721; Potency, µM (highest dose often 57.5 µM), usual class: inhibitors; purified LmPK, Kinase-Glo ATP luminescence, 1 h; 0.37% of 290,000 active
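Pyruvate kinase activity monitored as ATP production (luciferase luminescence). Conditions: 0.1 nM enzyme, 0.5 mM PEP, 0.1 mM ADP, 1 h, RT; normalized against uninhibited and no-enzyme wells.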
Shiga toxin inh: inhibitors of Shiga toxin in Vero cells. Vero cells, Shiga toxin protein synthesis inhibition reporter. AID 2315. 9.2% of 290,000 active. inhibition, % at 38.7 µM; in the data active means inhibition mostly above about 28%, no sharp cut-off; inactive means mostly below about 43%
RE007 growth inh: less growth of the S. pombe RE007 Vpr strain; S. pombe RE007 Vpr strain, BacTiter-Glo ATP luminescence, 24 h; Potency, µM (series often up to 92.2 µM), usual class: inhibitors; 0.21% of 360,000 active; active means well fitted falling curve with a large enough effect; inconclusive means small, poorly fitted or top-dose-only effect; inactive means no such curve, though single readings can be large or run the other way; further: nearly all actives have a fitted effect of over 50% in size
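Fission yeast RE007 carrying one integrated HIV-1 vpr copy, seeded at OD 0.01 in PMG+AL medium with 23 nL pinned compound. Grown 24 h at 30 degrees; viability read by BacTiter-Glo luminescence after 5 min.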
Giardia FBPA inh: Giardia lamblia aldolase inhibition; purified Giardia FBPA; AID 2451; A8B2U2; 0.71% of 290,000 active; Potency, µM (series often up to 59.6 µM), usual class: inhibitors; further: nearly all actives have a fitted effect of over 55% in size
Target sequence (A8B2U2 whole entry, looked up): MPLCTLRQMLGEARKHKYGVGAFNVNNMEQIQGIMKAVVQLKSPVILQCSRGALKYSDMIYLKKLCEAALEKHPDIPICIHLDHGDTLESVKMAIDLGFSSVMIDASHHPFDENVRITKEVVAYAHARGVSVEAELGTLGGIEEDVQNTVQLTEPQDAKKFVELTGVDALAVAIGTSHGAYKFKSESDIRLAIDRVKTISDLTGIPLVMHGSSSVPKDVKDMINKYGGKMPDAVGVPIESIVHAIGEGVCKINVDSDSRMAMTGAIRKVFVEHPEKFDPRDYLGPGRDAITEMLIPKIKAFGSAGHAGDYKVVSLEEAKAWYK
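Giardia FBPA (40 nM reagent) was preincubated 10 min at RT with compound (up to 57.5 uM final), then substrate plus GAPDH/TPI/NAD/arsenate coupling system with diaphorase/resazurin was added; resorufin fluorescence (525/598 nm) was read after 20 min.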
Hits are given with their value; n = inactive; u = inconclusive; x = no result given; + = active, no number; [ ] = another dose, or the depositor's remark. Shown is part of a subset that was picked to be rich in hits. Unless noted, the call rests on the fitted dose curve; in most records, active means well fitted curve in the direction sought with a large enough effect; inconclusive means small, poorly fitted or top-dose-only effect, or another doubt; inactive means no such curve, though single readings can be large; an effect the other way counts as inactive or inconclusive.

SMILES | CHX counter | Tb PYK inh | LmPK inh | Shiga toxin inh | RE007 growth inh | Giardia FBPA inh
O=Cc1ccc(-c2nc3ccccc3s2)o1 | 29 | n | 16µM | 61 | n | n
CCN(CCn1cccn1)C(=O)c1cc(COc2ccc(F)c(F)c2)on1 | 30 | n | n | 50 | n | n
Cc1ccc(/C=N/n2c(C)nc3ccccc3c2=O)s1 | 40 | x | n | 92 | x | n
O=[N+]([O-])c1ccccc1S(=O)(=O)N1CCCc2ccccc21 | 30 | n | n | x | n | n
CCOc1ccccc1N(C)C(=O)c1cc(S(=O)(=O)NCc2ccc(C)cc2)ccc1F | x | n | x | x | x | x
O=C(N/N=C/c1ccc(OC(F)F)cc1OC(F)F)NC1CCCCC1 | n | n | n | n | n | n
Cc1ccc(-n2ncc3c(SCC(=O)Nc4cc(C)on4)ncnc32)c(C)c1 | n | n | n | n | n | n
O=[N+]([O-])c1ccc(-c2csc(N3CCc4ccccc4C3)n2)cc1 | n | n | n | n | n | n
CC1=C(C(=O)OC(C)C)C(c2cccc([N+](=O)[O-])c2)C(C(=O)OC2CN(C(c3ccccc3)c3ccccc3)C2)=C(N)N1 (centres undefined) | x | n | x | x | x | x
Cc1cccc(N=Nc2cnc(N)s2)c1 | 47 | n | n | 49 | n | n
CCOCCOC(=O)c1[nH]c2c(c1C)C(=O)CC(c1ccc(N(C)C)cc1)C2 (centres undefined) | n | n | n | n | n | n
Cc1ccccc1-c1nnc(SCC(=O)N2CCCC2)o1 | 44 | n | n | 80 | n | n
COc1ccc(Cl)cc1NC(=O)CN(c1cccc(C)c1C)S(C)(=O)=O | x | n | x | x | x | x
COc1cccc(N2CCN(C(=O)c3cnn(-c4ccc(C)cc4C)c3C3CCN(C(=O)OC(C)(C)C)CC3)CC2)c1 | x | n | x | x | x | x
Nc1ccc2nc(SCc3ccc([N+](=O)[O-])cc3)sc2c1 | 27.9 | n | n | n | n | n
COc1cc(OC)cc(-c2nnc3n2N=C(c2cc(OC)ccc2OC)CS3)c1 | n | x | x | n | x | n
CCOc1ccc2nc(SCC(=O)NC3CC3)sc2c1 | 15 | n | n | n | n | n
COC(=O)c1ccc(COc2ccc(Cl)cc2)o1 | 20.1 | n | n | 74.8 | n | n
COC(=O)N/N=C/c1cn(CCOc2ccccc2)c2ccccc12 | 46 | n | n | 78 | n | n
Cc1ccc(-c2nnc3ccccc3c2C(=O)Nc2ccc(C)c(F)c2)cc1 | x | n[15.4 µM] | x | x | x | x
CCN(C(=O)/C=C/c1ccc(OC)cc1)C1CCS(=O)(=O)C1 (centres undefined) | x | n | x | x | n | x
COc1cccc(/C=N\NC(=O)Cn2nnc3ccccc32)c1O | 27.1 | n | n | 75.5 | n | n
COc1ccccc1N1CCN(CCCNC(=O)c2cnn(-c3cccc(Cl)c3)c2C2CCN(C(=O)OC(C)(C)C)CC2)CC1 | x | n | x | x | x | x
O=C(O)c1ccc(N/C(=N\S(=O)(=O)c2ccc(Cl)cc2)c2ccccc2)cc1 | n | n | n | n | n | n
CC(=O)NCCCC[C@H](NC(=O)OC(C)(C)C)C(=O)Nc1ccc2c(C(F)(F)F)cc(=O)oc2c1 | n | x | x | n | x | n
SMILES | CHX counter | Tb PYK inh | LmPK inh | Shiga toxin inh | RE007 growth inh | Giardia FBPA inh
O=C(NC(=S)Nc1ccc(Oc2ccc(Cl)cc2)cc1)c1ccccc1 | 19 | n | n | n | n | n
O=C(NCc1ccc(F)cc1)c1ccc2c(c1)nc1n2CCCCC1 | x | n | x | x | x | x
COc1ccc(C(=O)c2oc3ccc(OC)cc3c2N)cc1 | 29 | n | n | 70 | n | n
COc1cccc(CN2CC(C(=O)NCCc3ccc(C)s3)CCC2=O)c1 (centres undefined) | n | n | n | n | n | x
COc1cc(OC)c(C(=O)Nc2cccc(C(C)=O)c2)cc1OC | 19 | n | n | n | n | n
Cc1ccc(NC(=O)CCC(=O)c2cccs2)c(O)c1 | 66 | n | n | 74 | n | n
Cc1ccc(C(=O)/C=C/c2ccccc2[N+](=O)[O-])cc1 | 27.8 | n | n | n | n | n
CCc1nc2ccc(C(=O)N(CC)CCN(C)C)cn2c1N(CC)CCOC | x | n | x | x | n[18.4 µM] | x
Cc1cc2oc(C(=O)Nc3sc4c(c3C(=O)NCC3CCCO3)CCC4)cc(=O)c2cc1C (centres undefined) | x | n | x | x | x | x
O=C(CSCc1ccccc1Br)Nc1ccccc1 | 27 | n | n | n | n | n
COc1ccc(/C=N/N2CCN(C)CC2)cc1O | n | n | n | n | n | u
CCN(CC)C(=O)C(=O)Nc1ccc(OCc2ccccc2)cc1 | 14 | n | n | n | n | n
O=C(COC(=O)C(O)c1ccccc1)c1ccc2c(c1)OCCO2 (centres undefined) | 32 | n | n | 103 | n | n
O=C(NCc1ccccc1CN1CCCC1)c1cc2cc(Cl)ccc2o1 | x | n | x | x | n | x
CNc1ncc(C(=O)C(C)(C)C)s1 | n | n | n | n | n | n
CC(C)Sc1nnc(-c2c[nH]c3ccccc23)n1C | 50 | n | n | 121 | n | n
O=C(NNc1cc(Cl)ccc1Cl)c1cccs1 | n | n | n | n | n | n
CCOc1ccc(CNC(=O)c2ccccc2NC(=O)C2=CSCCO2)cc1 | n | n | n | n | n | x
O=C(N/N=C/c1ccccn1)c1ccc(N/N=C/c2ccccn2)cc1 | 28.6 | n | n | 63.4 | n | u
Cc1occc1C(=O)N/N=C/C1=C(N2CCOCC2)C(=C\c2ccc(Cl)cc2Cl)/CC1 | 16 | n | n | + | n | n
COc1cccc(C(=O)N(Cc2ccco2)c2ccccn2)c1 | x | n | x | x | x | x
Brc1ccc2nc(-c3cccs3)c(NCC3CCCO3)n2c1 (centres undefined) | 32 | n | n | 56 | n | u
CC(C)C(=O)OCc1cc(=O)n2nc(C3CCCCC3)sc2n1 | x | n | x | x | x | x
O=C(NN=C1CCCC1)c1ccccc1OCc1ccc(Cl)cc1 | n | n | n | n | n | n
CC1=NN(c2nc(-c3ccc(C)cc3)cs2)C(=O)C1N=Nc1cccc(O)c1 (centres undefined) | n | u | n | n | n | n
Cc1cc(NC(=O)c2ccc(C#N)cc2)on1 | 11 | n | n | n | n | n
COc1cc(OC)cc(C(=O)NCC2CCCN(C(=O)c3csc(C(C)C)n3)C2)c1 (centres undefined) | 21 | n | n | n | n | x
COc1cc(OC)c(NC(=O)Nc2cccc(OCc3cc(=O)n4ccccc4n3)c2)cc1Cl | x | n | x | x | x | x
Cc1cccc(OCCn2c(NC(=O)c3ccco3)nc3ccccc32)c1 | 26 | n | n | 89 | u | n
O=C(Nc1ccc(F)cc1)c1ccc(CSc2ccccc2)o1 | 21 | n | n | n | n | n
